Where a name gives a salt, the structure may show the parent alone. ± gives the standard deviation of the averaged measurements.
Experiments:
Assay in all cases: growth (OD600 after 10 h); higher = more growth (less inhibition)
[1] = tested on: E. coli TESEC Alr+ wild-type control; details: compound 0.1 mM; raw OD600 reference: median of DMSO wells 0.241, cell-free background 0.041
Method: (§1)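 TESEC Mtb Alr E. coli, or the Alr+ wild-type control, in 384-well plates with Prestwick library compounds at 0.1 mM and 1% DMSO, across arabinose induction levels of 1E3 to 1E7 nM. Growth is read as OD600 after 10 h at 37 °C in triplicate biological replicates.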

E. coli TESEC Mtb Alr [2] = details: compound 0.1 mM
Method: as §1

E. coli TESEC Mtb Asd = details: compound 0.1 mM
Method: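 TESEC E. coli strains in which the native enzyme is deleted and replaced by arabinose-inducible Mtb Asd, DapB, CysH or TrpD, each grown in its selective medium. Strains were screened against the Prestwick library at 0.1 mM and 1% DMSO in 384-well format at low and high arabinose induction. Growth is read as OD600 after 10 h in triplicate.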

[3] = tested on: E. coli TESEC Alr+ wild-type control; details: compound 0.1 mM; raw OD600 reference: median of DMSO wells 0.49, cell-free background 0.052
Method: (§2)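 TESEC Mtb Alr E. coli (ΔaraC ΔtolC ΔentC Δalr ΔdadX, arabinose-inducible Mtb Alr) or the Alr+ wild-type control strain, grown in defined M9-fructose medium without D-alanine in 96-well plates with Prestwick library compounds at 0.1 mM and 1% DMSO. Low Alr induction is 0.1 µM arabinose and high induction is 10 mM arabinose.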

E. coli TESEC Mtb Alr [4] = details: compound 0.1 mM; remark: listed apart in the source
Method: as §2

[5] = arabinose 1000 nM, raw OD600 reference: median of DMSO wells 0.294, cell-free background 0.041
[6] = arabinose 10000 nM, raw OD600 reference: median of DMSO wells 0.264, cell-free background 0.041
[7] = arabinose 100000 nM, raw OD600 reference: median of DMSO wells 0.201, cell-free background 0.041
[8] = arabinose 1000000 nM, raw OD600 reference: median of DMSO wells 0.193, cell-free background 0.041
[9] = arabinose 10000000 nM, raw OD600 reference: median of DMSO wells 0.146, cell-free background 0.041
[10] = arabinose induction (level): High, raw OD600 reference: median of DMSO wells 0.331, cell-free background 0.041
[11] = arabinose induction (level): Low, raw OD600 reference: median of DMSO wells 0.417, cell-free background 0.041
[12] = arabinose 100 nM, raw OD600 reference: median of DMSO wells 0.413, cell-free background 0.052
[13] = arabinose 10000000 nM, raw OD600 reference: median of DMSO wells […], cell-free background 0.052

SMILES	growth [1]	growth (E. coli TESEC Mtb Alr [2]; [5])	growth (E. coli TESEC Mtb Alr [2]; [6])	growth (E. coli TESEC Mtb Alr [2]; [7])	growth (E. coli TESEC Mtb Alr [2]; [8])	growth (E. coli TESEC Mtb Alr [2]; [9])	growth (E. coli TESEC Mtb Asd; [10])	growth (E. coli TESEC Mtb Asd; [11])	growth [3]	growth (E. coli TESEC Mtb Alr [4]; [12])	growth (E. coli TESEC Mtb Alr [4]; [13])
Nc1nc(/C(=C/CC(=O)O)C(=O)N[C@@H]2C(=O)N3C(C(=O)O)=CCS[C@H]23)cs1 [Ceftibuten]	0.146 ± 0.0038	0.0633 ± 0.0031	0.04393 ± 0.00032	0.141 ± 0.012	0.138 ± 0.0075	0.177 ± 0.004	0.158 ± 0.0053	0.0769 ± 0.00091	0.252 ± 0.016	0.0471 ± 0.00072	0.273 ± 0.01
Clc1cnccn1 [2-Chloropyrazine]	0.241 ± 0.011	0.03733 ± 0.00025	0.0408 ± 0.0011	0.11 ± 0.0059	0.112 ± 0.0027	0.196 ± 0.0073	0.245 ± 0.034	0.307 ± 0.049	0.586 ± 0.067	0.4217 ± 0.0015	0.325 ± 0.0083
CC(CN(C)C)C(C)(O)Cc1ccc(Cl)cc1 (stereo not drawn) [Clobutinol hydrochloride]	0.221 ± 0.0026	0.263 ± 0.018	0.265 ± 0.0075	0.197 ± 0.0069	0.181 ± 0.0066	0.142 ± 0.013	0.222 ± 0.015	0.353 ± 0.1	0.588 ± 0.083	0.405 ± 0.0082	0.3421 ± 0.0029
CCN(CC)C(=O)c1ccc(O)c(OC)c1 [Ethamivan]	0.24 ± 0.0033	0.295 ± 0.0045	0.249 ± 0.0036	0.232 ± 0.013	0.181 ± 0.0058	0.138 ± 0.0057	0.388 ± 0.079	0.397 ± 0.041	0.543 ± 0.12	0.406 ± 0.013	0.356 ± 0.02
O=C(CCCN1CC=C(n2c(=O)[nH]c3ccccc32)CC1)c1ccc(F)cc1 [Droperidol]	0.178 ± 0.0085	0.241 ± 0.005	0.225 ± 0.0067	0.175 ± 0.014	0.105 ± 0.0018	0.152 ± 0.0037	0.205 ± 0.056	0.359 ± 0.058	0.404 ± 0.025	0.409 ± 0.0085	0.276 ± 0.0059
Cn1ccnc1S [Methimazole]	0.257 ± 0.0088	0.32 ± 0.018	0.275 ± 0.0076	0.195 ± 0.011	0.191 ± 0.0034	0.16 ± 0.0067	0.484 ± 0.0095	0.417 ± 0.096	0.57 ± 0.026	0.405 ± 0.014	0.323 ± 0.009
CC(CN(C)C)CN1c2ccccc2Sc2ccccc21 (stereo not drawn) [Trimeprazine tartrate]	0.184 ± 0.019	0.221 ± 0.019	0.255 ± 0.0092	0.189 ± 0.012	0.129 ± 0.0014	0.168 ± 0.0079	0.175 ± 0.028	0.323 ± 0.07	0.526 ± 0.013	0.392 ± 0.0092	0.298 ± 0.018
CN(C)CCOC(c1ccccc1)c1ccccc1 [Diphenhydramine hydrochloride]	0.2284 ± 0.002	0.296 ± 0.008	0.238 ± 0.0071	0.187 ± 0.013	0.151 ± 0.0087	0.148 ± 0.0063	0.194 ± 0.016	0.435 ± 0.016	0.495 ± 0.051	0.408 ± 0.0097	0.307 ± 0.029

Source: the supplement of paper PMC9262897, “Low-cost anti-mycobacterial drug discovery using engineered E. coli” (Nature Communications, 2022)
